From PubChem BioAssay
The list is not random: actives were taken first. Their share in the collection is about 19%.
HT1080 IDH1KD tx: qHTS for induction of synthetic lethality in tumor cells producing 2HG: qHTS for the HT-1080-IDH1KD cell line; HT-1080 IDH1 knockdown viability, ATP luminescence, 48 h; Potency, µM (top dose mostly 46.1 µM), without a hit: at the highest dose activity, negative = toxicity, hits mostly cytotoxic; hit rate 2% among 360,000;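 note: potency is the fitted concentration of half-maximal effect; 0% = DMSO wells and -100% = cell-free medium wells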
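After a 2 h attachment period, IDH1KD HT-1080 cells took pin-transferred compound for 48 h at 37 °C; ATP-based luminescence after 10 min room-temperature reagent incubation reported viability.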
IL1B secr inh: qHTS for Inhibitors of Inflammasome Signaling: IL-1-beta AlphaLISA Primary Screen; THP-1 LPS/ATP IL-1B secretion, AlphaLISA, 16 h; stronger effect = lower value; activity change, % at 57.5 µM; hit rate 4.7% among 360,000; in the data active = activity change below about -50%; inconclusive = mostly about -30% to -49%
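THP-1 cells pretreated 1 hr with compounds (up to 57.5 uM final), then stimulated with LPS (250 ng/mL final) plus ATP (1.25 mM final); secreted IL-1B measured by AlphaLISA after 16 hr, decreased signal indicating inhibition.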
ELG1 DNA repair: qHTS screen for small molecules that inhibit ELG1-dependent DNA repair in human embryonic kidney (HEK293T) cells expressing luciferase-tagged ELG1; HEK293T ELG1-luciferase reporter, luminescence, 16 h; DNA damage induced by 5-fluorouridine; Potency, µM (doses to about 46.1 µM), inactives show at the top dose activity change, negative = inhibition, most hits filed as inhibitors; hit rate 2.3% among 330,000; note: potency is the fitted concentration of half-maximal effect; nearly all actives have a fitted effect of over 55% in size
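5-Fluorouridine DNA damage + compound/DMSO, 2,000 cells/well, 16 h, 37 °C/5% CO2. ONE-Glo, 30 min RT, luminescence. Readout = decrease in reporter signal.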
HT1080NT lethal: qHTS for induction of synthetic lethality in tumor cells producing 2HG: qHTS for the HT-1080-NT fibrosarcoma cell line | Potency, µM (series often up to 46.1 µM), inactives show top-dose activity, negative = less viability, hits mostly cytotoxic | HT-1080-NT fibrosarcoma viability, CellTiter-Glo ATP luminescence, 48 h | hit rate 1.6% among 360,000;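 note: NT is the 2HG producing partner of a matched IDH1 knockdown line; potency is the fitted concentration of half-maximal effect; 0% = DMSO-treated cells and -100% = media-only wells without cells; nearly all actives have a fitted effect of over 55% in size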
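HT-1080-NT; 750 cells/well; 5% FBS RPMI; 48 h compound, 37 degrees C; CellTiter-Glo luminescence; curve fitting and curve-class assignment.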
DT40 TDP1 CPT: qHTS for Inhibitors of human tyrosyl-DNA phosphodiesterase 1 (TDP1): qHTS in cells in presence of CPT | chicken DT40 Tdp1-/-;hTDP1 cells + 20 nM CPT, ATP luminescence, 48 h | Potency, µM (doses to about 46.2 µM), for inactives: at the highest dose activity change, negative = growth inhibition, usual class: inhibitors | hit rate 12% among 420,000; note: potency is the fitted concentration of half-maximal effect; nearly all actives have a fitted effect of over 55% in size
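Chicken DT40 Tdp1-/- cells stably complemented with human TDP1 were seeded at 400 cells/well in medium containing 20 nM camptothecin, exposed to pin-transferred compounds, and grown at 37 °C for at least 48 hr. Viability was read as ATP luminescence.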
DT40 TDP1 no CPT: qHTS for Inhibitors of human tyrosyl-DNA phosphodiesterase 1 (TDP1): qHTS in cells in absence of CPT; DT40 Tdp1-/- hTDP1 cells, no CPT, ATP luminescence, 48 h; Potency, µM (doses to about 46.2 µM), without a hit: top-dose activity change, negative = growth inhibition, actives largely listed as inhibitors; hit rate 15% among 420,000; AID 686978, 2013; note: potency is the fitted concentration of half-maximal effect; nearly all actives have a fitted effect of over 55% in size
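Seeded 400 DT40-hTDP1 cells/well (vehicle DMSO, no 20 nM CPT); pinned compounds; ≥48 hr at 37 °C; CellTiter-Glo luminescence as viability measure.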
The depositor's hits bear a star; u = inconclusive; x = no result given; [ ] = another dose, or the depositor's remark. Unless noted, calls come from the whole dose curve; as a rule, active = well fitted curve in the direction sought with a large enough effect; inconclusive = small, poorly fitted or top-dose-only effect, or another doubt; inactive = no such curve, though single readings can be large; an effect the other way counts as inactive or inconclusive. Unless noted, % is set by controls: 0 for no effect and ±100 for the full control effect.

SMILES	HT1080 IDH1KD tx	IL1B secr inh	ELG1 DNA repair	HT1080NT lethal	DT40 TDP1 CPT	DT40 TDP1 no CPT
COCOc1ccc(-c2ncc(OCCN3CCCC3=O)nc2NC(=O)c2cc3ccccc3s2)cc1	-2.4%	-23.1	x	-17.4%	u	u
O=C(/C=C/c1cccc([N+](=O)[O-])c1)NCc1ccc2c(c1)OCO2	1.3%	-2.9	6.4%	-1.9%	-12.6%	-16.0%
CCOC(=O)c1cccc(NS(=O)(=O)c2cc(Br)cc3c2N(C(=O)C2CC2)CC3)c1	x	x	x	x	u	23.1µM*
COc1cc(NC(=O)Cn2ncc(Cl)c(Cl)c2=O)c(C)cc1[N+](=O)[O-]	2.59µM*	-95.2*	u	7.31µM*	2.91µM*	4.61µM*
CCn1c(SCC(=O)N2CCCCC2C)nc2ccsc2c1=O (stereo not drawn)	-21.0%	3.7	-26.8%	4.7%	10µM*	u
Cc1ccc(-n2c(/C=C/c3c(C)n(C)c4ccccc34)nc3ccccc3c2=O)cc1	x	x	x	x	1.5%	-15.1%
C/C(=N\NC(=O)c1ccc(F)cc1)c1ccccn1	u	-66.0*	u	u	0.92µM*	1.03µM*
COc1cccc(NC(=S)NCc2ccc3c(c2)cc(C)n3C)c1	-5.2%	-27.6	-19.7%	-17.5%	-20.3%	16.4µM*
COc1ccc(C(=O)C2CCCN(C(=O)c3cccc(Cn4cccn4)c3)C2)cc1F (stereo not drawn)	-1.4%	-16.6	3.8%	-9.5%	u	u
O=C(CNc1cccc(Br)c1)Nc1ccc(S(=O)(=O)N2CCCCC2)cc1	u	-24.7	x	u	20.6µM*	u
COc1ccc(C(=O)NNC(=O)c2ccc3ccccc3n2)cc1	u	-98.2*	u	-15.5%	16.4µM*	4.11µM*
Cc1cccc2cc(CN(CCCO)C(=O)Nc3cccc(Cl)c3)c(=O)[nH]c12	-29.8%	-24.6	13µM*	-18.8%	23.1µM*	20.6µM*
C[C@H](CO)N1C[C@H](C)[C@@H](CN(C)S(=O)(=O)c2ccccc2)Oc2c(NC(=O)C3CCCCC3)cccc2C1=O	-6.8%	12.5	21.7%	-2.9%	u	23.1µM*
CCC(CC)C(=O)Nc1c(C(=O)N2CCN(c3ccccc3)CC2)oc2ccccc12	-23.7%	-12.7	u	u	20.6µM*	8.2µM*
COc1ccc(C2CC(c3cccc(C(F)(F)F)c3)=NN2c2ccc(S(N)(=O)=O)cc2)cc1 (stereo not drawn)	-27.7%	u	-3.3%	u	u	25.9µM*
O=C(CCN1C(=O)/C(=C\c2cccc(Br)c2)SC1=S)N1CCOCC1	-0.9%	u	0.2%	0.0%	6.51µM*	6.51µM*
COc1ccc(Cn2c(CO)cnc2SCC(=O)Nc2cccc(NC(C)=O)c2)cc1	-1.2%	2.4	-0.9%	-1.0%	-25.4%	7.6%
Cc1ccnc(NC(=O)c2ccc([N+](=O)[O-])s2)c1	u	-11.4	u	u	16.4µM*	u
Cn1c(NC(=O)c2ccc(F)cc2)c(-c2ccccn2)c(=O)c2ccccc21	2.0%	22.6	u	3.7%	-3.1%	-17.5%
CC(=O)c1ccccc1NC(=O)COC(=O)C1CCCN1S(=O)(=O)c1ccccc1F (stereo not drawn)	-11.4%	26.2	u	1.8%[9.24 µM]	-17.0%	10.9%
COc1cccc(-c2ccc3c(N)c(C(=O)c4ccc(Cl)cc4)sc3n2)c1	x	x	x	x	8.2µM*	7.31µM*
COc1ccc(CC(=O)N[C@@H]2c3ccccc3CC[C@H]2OCc2ccccc2)cc1	-1.9%	-11.2	u	8.2%	u	u
c1ccc(CCOn2ccnc2)cc1	7.3%	-1.6	-5.3%	18.5%	-0.8%	8.9%
O=C(/C=C/c1ccc(Cl)c([N+](=O)[O-])c1)Nc1cccnc1	-1.2%	-52.5*	u	-3.1%	-25.3%	-24.9%
O=C(NCc1cccnc1)c1ccc(COc2ccccc2Cl)o1	-5.3%	0.0	5.5%	u	u	13µM*
SMILES	HT1080 IDH1KD tx	IL1B secr inh	ELG1 DNA repair	HT1080NT lethal	DT40 TDP1 CPT	DT40 TDP1 no CPT
COc1ccccc1C(=O)OCC(=O)Nc1ccc(Cl)cn1	-1.7%	0.0	u	7.5%	-14.1%	-13.2%
CC(C)C(=O)Nc1c(C(=O)N2CCN(c3ncccn3)CC2)oc2ccccc12	0.5%	-10.6	-6.4%	28.6%	-22.8%	-10.8%
CC(=O)Nc1ccc2nc(-c3ccccn3)[nH]c2c1	-1.8%	-5.9	u	3.9%	-23.4%	0.9%
Cc1onc(-c2ccccc2Cl)c1C(=O)Nc1ccc(S(=O)(=O)N2CCCC2)cc1	-5.8%	-15.8	-12.3%	-12.6%	u	u
CC1=C(C(=O)N(C(C)C)C(C)C)CC(CC(=O)NC2CCCC2)C(=O)N1CCC1=CCCCC1 (stereo not drawn)	12.6%	u	x	6.3%	u	23.1µM*
CC1=C/C(=C\c2ccc3c(c2)OCO3)C(=O)S1	1.6%	-9.9	-14.8%	3.9%	-1.0%	3.6%
C=CCN1C(=O)c2ccccc2Sc2ccc(C(=O)NCCC)cc21	8.7%	9.1	-11.6%	2.8%	u	u
CC(C)NS(=O)(=O)c1ccc(NC(=S)NC(=O)c2ccc(-c3ccccc3)cc2)cc1	-28.1%	27.2	u	u	11.2µM*	14.1µM*
COc1cnn(-c2ccccc2)c(=O)c1SCc1ccc(Cl)cc1Cl	-19.3%	-50.6*	-4.6%	2.4%	29.1µM*	20.6µM*
Cc1cccn2c(=O)c3cc(C(=O)N4CCOCC4)n(C)c3nc12	0.3%	-2.9	18.3%	0.4%	13.7%	-1.5%
CNC(=O)c1sc(N2N=C3/C(=C\c4ccccc4)CCCC3C2c2ccccc2)nc1C (stereo not drawn)	-2.2%	-10.7	x	-7.2%	u	25.9µM*
CCCSc1nnc(NC(=O)Cc2coc3cc(C)ccc23)s1	x	x	x	x	-2.2%	-13.8%
Cc1ccc(OCCC(=O)N2CCN(c3ccc(O)cc3)CC2)cc1	7.31µM*	23.5	7.3µM*	u	u	16.4µM*
CC(C)C[C@H]1CN(CCCC[C@@H]2CNC(=O)C(=O)N2CCc2ccccc2)C(=O)C(=O)N1CCc1ccccc1	9.6%	-13.4	x	12.9%	9.8%	-14.7%
